Structures are written as SMILES. Unmarked numbers belong to inactive results. Records with an inconclusive call do not appear. Active and inactive are the calls of the source. The call rests on the fitted dose curve; in most records, active means well fitted curve in the direction sought with a large enough effect; inconclusive means small, poorly fitted or top-dose-only effect, or another doubt; inactive means no such curve, though single readings can be large; an effect the other way counts as inactive or inconclusive. Where a SMILES comes first, the peptide text is derived from it. [ ]: non-standard residue; d: D form. ξ: configuration not given here. ξPhe(βξ-Me) = CC(c1ccccc1)C(N)C(=O)O; GABA = NCCCC(=O)O

In the first assay the test system is Nanoluciferase (engineered Oplophorus gracilirostris luciferase). Put plainly: Primary Nanoluciferase (NLuc) qHTS assay for identification of artifact compounds. (AID 1845222).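 Further: NLuc secreted into diluted conditioned medium of S16 cells; 0% = DMSO and -100% = no enzyme.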 Particulars: NLuc-conditioned medium, Nano-Glo luminescence, 5 min; series mostly up to 54.1 µM; activity, negative = inhibition: at the top concentration. In short, it runs like this:
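Concentration-response data were obtained by luminescence after 5 min with Nano-Glo substrate at 1:100. The enzyme was diluted S16 NLuc-expressing cell medium, preincubated with compound for 15 min at RT. Curves were fitted with a 4-parameter Hill model.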
Turning to `N[C@H]1C[C@H]1c1ccc(-c2cccc(O)c2)cc1`, the Potency result is “inactive”.

Consider `CC1=CC(=O)CC(C)(C)C1(O)CCC(C)O` (stereo unspecified), for which the “activity, negative = inhibition” value is 1.73%.

Take `COc1cc(-c2cccc(O)c2)cc2c1OCO2`: the “activity, negative = inhibition” value was 4.58%.

`COC(=O)C1=CO[C@@H](O[C@@H]2O[C@H](COC(=O)/C=C/c3cc(OC)c(O)c(OC)c3)[C@@H](O)[C@H](O)[C@H]2O)[C@@H]2C(CO)=CC[C@H]12`: the “activity, negative = inhibition” value is 2.21% [at 25.7 µM].

`CC(C)CC1NC(=O)C(C(C)c2ccccc2)NC(=O)C(C(C)C)NC(=O)C(C)NC(=O)CCCNC(=O)C(Cc2c[nH]c3ccccc23)NC(=O)C(C)NC1=O` (stereo not drawn) (cyclo([GABA]AV[ξPhe(βξ-Me)]LAW); configuration not given here): the “activity, negative = inhibition” value was -1.94% [at 25.7 µM].

On to `CC1=C2C=C(CO)C(CO)CCC2(C)CCC1=O` (stereo unspecified), for which the “activity, negative = inhibition” value is 1.63%.

`COc1cc2c(cc1O)C1(OC)Cc3ccc4c(c3C1N(C)CC2)OCO4` (stereo unspecified): the “activity, negative = inhibition” value is 1.82%.

Consider `NCc1c[nH]c(=S)n1C1CCc2c(F)cc(F)cc2C1` (stereo unspecified), for which the “activity, negative = inhibition” value was -1.07%.

As to `CC1CCC2C(C(=O)O)=CC3C(O)C(C)(C)CC123` (stereo unspecified), the “activity, negative = inhibition” value is 0.299%.

System in the next assay: not listed separately
Put plainly: Primary redox qHTS assay for identification of artifact compounds. (AID 1845223). Further: potency means the concentration at half of the fitted maximal effect.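 On redox activity (% of DA3003): 0% = DMSO and 100% = reference compound.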 Particulars: Amplex Red/HRP redox cycling with DTT, fluorescence; series mostly up to 53.8 µM; redox activity (% of DA3003): at the top concentration. In short, it runs like this: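 Redox-cycling detection via DTT (250 uM final) oxidation coupled to Amplex Red (25 uM)/HRP (250 mU/mL) in HBSS. 15 min preincubation plus 30 min after DTT, room temperature. Ex/Em 525/598 nm; 4-parameter Hill fit against DMSO and 10 uM DA3003.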
A general note: qHTS replaces the single test concentration by a dilution series.
`Clc1ccc2c(c1)C1=NCCN1c1c(-c3noc(C4CC4)n3)ncn1-2`: the “redox activity (% of DA3003)” value is -5.33%.

For `O=c1c2ccccc2nc2n1CCC2O` (stereo unspecified), the “redox activity (% of DA3003)” value was -15.9% [at 85.7 µM].

Turning to `CC(=O)c1c(C)cc(O[C@@H]2O[C@H](CO)[C@@H](O)[C@H](O)[C@H]2O)cc1O`, the “redox activity (% of DA3003)” value is -15.7%.

On to `CN(C)c1cccc(-c2c3c(=O)n(-c4ccccc4Cl)[nH]c3cc(=O)n2C)c1`, for which the “redox activity (% of DA3003)” value was -4.71%.

For `C=C[C@H]1[C@H](O[C@@H]2O[C@H](CO[C@@H]3OC[C@](O)(CO)[C@H]3O)[C@@H](O)[C@H](O)[C@H]2O)OC=C2C(=O)OCC[C@H]21`, the Potency is 3.27 µM (active).

As for `CCC(=O)NS(=O)(=O)c1ccc(-c2c(-c3ccccc3)noc2C)cc1`, the “redox activity (% of DA3003)” value is -3.05%.

For the compound `COc1c2c(c(C)c3c1C(=O)OC3)OC1(C)CC(O)C3(O)C(C)(C)OC(=O)CCC3(C)C1C2` (stereo unspecified), the “redox activity (% of DA3003)” value was 17.7% [at 25.6 µM].

`COc1cc(/C=C/CO)ccc1O[C@@H]1O[C@H](CO)[C@@H](O)[C@H](O)[C@H]1O`: the “redox activity (% of DA3003)” value is -2.91%.

Take `C[C@@H](OC(=O)/C=C/c1ccc(O)cc1)C1=C[C@]2(C=C[C@@H]3C(C(=O)O)=CO[C@@H](O[C@@H]4O[C@H](CO[C@@H]5O[C@H](CO)[C@@H](O)[C@H](O)[C@H]5O)[C@@H](O)[C@H](O)[C@H]4O)[C@@H]32)OC1=O`: the “redox activity (% of DA3003)” value is -0.495% [at 25.6 µM].

In the case of `CC(C)(OC1OC(CO)C(O)C(O)C1O)C1CCC(O)(CO)C2CC(O)C(C)(O)C2C1` (stereo unspecified), the “redox activity (% of DA3003)” value was -10.9% [at 25.6 µM].

In the case of `COc1cc2c(cc1O)C1(OC)Cc3ccc4c(c3C1N(C)CC2)OCO4` (stereo unspecified), the “redox activity (% of DA3003)” value was -3.01%.

As to `COc1cc(/C=C/c2cc(O)cc(O[C@@H]3O[C@H](CO)[C@@H](O)[C@H](O)[C@H]3O)c2)ccc1O`, the “redox activity (% of DA3003)” value is -3.33% [at 25.6 µM].

Values taken from PubChem BioAssay (NCATS).
